# Data taken from publication PMC5540273 (PLoS ONE, 2017).
# “And” between values parts separate entries of the source, which are not always exact repeats. Equal entries are not always repeated. Where two headings read alike, the source gives them in different places.
# Legend:
# [1] = tested on: CDK4-cyclinD3; details: concentration: 1 μM, replicates: in singlicate, n = 1
# [2] = tested on: CDK4; details: concentration: 1 μM, replicates: in singlicate, n = 1
# [3] = tested on: CDK5; details: concentration: 1 μM, replicates: in singlicate; n = 1
# [4] = tested on: CDK7; details: concentration: 1 μM, replicates: in singlicate, n = 1
# [5] = tested on: CDK8; details: concentration: 1 μM, replicates: in singlicate, n = 1
# [6] = tested on: CDK9; details: concentration: 1 μM, replicates: in singlicate; n = 1
# [7] = tested on: CDKL1; details: concentration: 1 μM, replicates: in singlicate, n = 1
# [8] = tested on: CDKL2; details: concentration: 1 μM, replicates: in singlicate, n = 1
# [9] = tested on: CDKL3; details: concentration: 1 μM, replicates: in singlicate, n = 1
# [10] = tested on: CDKL5; details: concentration: 1 μM, replicates: in singlicate; n = 1
# [11] = tested on: CHEK1; details: concentration: 1 μM, replicates: in singlicate, n = 1
# [12] = tested on: CHEK2; details: concentration: 1 μM, replicates: in singlicate, n = 1
# [13] = tested on: CIT; details: concentration: 1 μM, replicates: in singlicate, n = 1
# [14] = tested on: CLK1; details: concentration: 1 μM, replicates: in singlicate, n = 1
# [15] = tested on: CLK2; details: concentration: 1 μM, replicates: in singlicate; n = 1
# [16] = tested on: CLK3; details: concentration: 1 μM, replicates: in singlicate, n = 1
# [17] = tested on: CLK4; details: concentration: 1 μM, replicates: in singlicate, n = 1
# [18] = tested on: CSF1R-autoinhibited; details: concentration: 1 μM, replicates: in singlicate, n = 1
# [19] = tested on: CSF1R; details: concentration: 1 μM, replicates: in singlicate, n = 1
# [20] = tested on: CSK; details: concentration: 1 μM, replicates: in singlicate, n = 1
# 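Further: KINOMEscan kinase panel screen.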
smiles,measurement,setting,value
CSc1ccc(-c2cc3ncnc(SCC(=O)O)c3s2)cc1,%Inh,[1],0%
same,%Inh,[2],0%
same,%Inh,[3],22%
same,%Inh,[4],25%
same,%Inh,[5],0%
same,%Inh,[6],33%
same,%Inh,[7],4%
same,%Inh,[8],0%
same,%Inh,[9],0%
same,%Inh,[10],0%
same,%Inh,[11],0%
same,%Inh,[12],2%
same,%Inh,[13],1%
same,%Inh,[14],0%
same,%Inh,[15],0%
same,%Inh,[16],0%
same,%Inh,[17],0%
same,%Inh,[18],17%
same,%Inh,[19],18%
same,%Inh,[20],0%
CN1c2ccc(CNc3ccc(F)cc3)cc2-c2c(cnn2C)S1(=O)=O,%Inh,[1],0%
same,%Inh,[2],0%
same,%Inh,[3],0%
same,%Inh,[4],0%
same,%Inh,[5],0%
same,%Inh,[6],0%
same,%Inh,[7],9%
same,%Inh,[8],0%
same,%Inh,[9],0%
same,%Inh,[10],0%
same,%Inh,[11],0%
same,%Inh,[12],0%
same,%Inh,[13],1%
same,%Inh,[14],0%
same,%Inh,[15],11%
same,%Inh,[16],0%
same,%Inh,[17],17%
same,%Inh,[18],1%
same,%Inh,[19],0%
same,%Inh,[20],0%
CC(C)(CN)c1nc(-c2ccc(Cl)c(O)c2)c(-c2ccncc2)[nH]1.O=C(O)C(F)(F)F [SB-477794],%Inh,[1]; 1 µM,32% and 0%
same,%Inh,[2]; 1 µM,39% and 51%
same,%Inh,[3],0%
same,%Inh,[4]; 1 µM,0% and 14%
same,%Inh,[5]; 1 µM,59% and 64%
same,%Inh,[6],0%
same,%Inh,[7]; 1 µM,3% and 10%
same,%Inh,[8]; 1 µM,14% and 0%
same,%Inh,[9],0%
same,%Inh,[10],0%
same,%Inh,[11]; 1 µM,20% and 10%
same,%Inh,[12]; 1 µM,41% and 59%
same,%Inh,[13]; 1 µM,100% and 99.4%
same,%Inh,[14]; 1 µM,14% and 3%
same,%Inh,[15],0%
same,%Inh,[16]; 1 µM,1% and 11%
same,%Inh,[17]; 1 µM,6% and 11%
same,%Inh,[18]; 1 µM,12% and 52%
same,%Inh,[19]; 1 µM,50% and 43%
same,%Inh,[20]; 1 µM,44% and 28%
COc1ccc(Nc2nccc(N3CCC(NC(=O)Nc4cccc(C(C)=O)c4)C3)n2)cc1 (centres unmarked) [GSK1379731],%Inh,[1],0%
same,%Inh,[2],8%
same,%Inh,[3],0%
same,%Inh,[4],0%
same,%Inh,[5],61%
same,%Inh,[6],0%
same,%Inh,[7],1%
same,%Inh,[8],43%
same,%Inh,[9],0%
same,%Inh,[10],0%
same,%Inh,[11],0%
same,%Inh,[12],0%
same,%Inh,[13],0%
same,%Inh,[14],5%
same,%Inh,[15],0%
same,%Inh,[16],5%
same,%Inh,[17],2%
same,%Inh,[18],0%
same,%Inh,[19],0%
same,%Inh,[20],0%
O=C(NCCNc1ccnc(Nc2ccc(F)cc2)n1)Nc1ccccc1F [GSK1379880],%Inh,[1],3%
same,%Inh,[2],28%
same,%Inh,[3],0%
same,%Inh,[4],0%
same,%Inh,[5],0%
same,%Inh,[6],0%
same,%Inh,[7],0%
same,%Inh,[8],15%
same,%Inh,[9],0%
same,%Inh,[10],0%
same,%Inh,[11],11%
same,%Inh,[12],0%
same,%Inh,[13],47%
same,%Inh,[14],24%
same,%Inh,[15],0%
same,%Inh,[16],2%
same,%Inh,[17],0%
same,%Inh,[18],0%
same,%Inh,[19],9%
same,%Inh,[20],0%
Cc1cccc(-c2nc(-c3ccc(S(C)(=O)=O)cc3)sc2-c2ccncc2)c1,%Inh,[1],19%
same,%Inh,[2],0%
same,%Inh,[3],12%
same,%Inh,[4],25%
same,%Inh,[5],9%
same,%Inh,[6],0%
same,%Inh,[7],0%
same,%Inh,[8],4%
same,%Inh,[9],0%
same,%Inh,[10],7%
same,%Inh,[11],0%
same,%Inh,[12],1%
same,%Inh,[13],9%
same,%Inh,[14],0%
same,%Inh,[15],0%
same,%Inh,[16],0%
same,%Inh,[17],11%
same,%Inh,[18],0%
same,%Inh,[19],9%
same,%Inh,[20],8%
CN(C(=O)c1ccc(-c2cc(-c3c[nH]nc3-c3ccccn3)ccn2)cc1)C1CCOCC1 [GW810083],%Inh,[1],0%
same,%Inh,[2],15%
same,%Inh,[3],0%
same,%Inh,[4],9%
same,%Inh,[5],45%
same,%Inh,[6],0%
same,%Inh,[7],21%
same,%Inh,[8],0%
same,%Inh,[9],47%
same,%Inh,[10],0%
same,%Inh,[11],0%
same,%Inh,[12],12%
same,%Inh,[13],5%
same,%Inh,[14],23%
same,%Inh,[15],0%
same,%Inh,[16],0%
same,%Inh,[17],0%
same,%Inh,[18],31%
same,%Inh,[19],20%
same,%Inh,[20],0%
Cl.Nc1ncnc2occ(-c3ccc(NC(=O)Nc4cc(C(F)(F)F)ccc4F)cc3)c12 [SB-707548],%Inh,[1],11%
same,%Inh,[2],2%
same,%Inh,[3],59%
same,%Inh,[4],97.8%
same,%Inh,[5],100%
same,%Inh,[6],78%
same,%Inh,[7],7%
same,%Inh,[8],74%
same,%Inh,[9],95%
same,%Inh,[10],0%
same,%Inh,[11],6%
same,%Inh,[12],45%
same,%Inh,[13],82%
same,%Inh,[14],69%
same,%Inh,[15],11%
same,%Inh,[16],13%
same,%Inh,[17],69%
same,%Inh,[18],90.7%
same,%Inh,[19],99.9%
same,%Inh,[20],20%
NS(=O)(=O)CCc1cccc(Nc2nccc(-c3c(-c4cccc(NC(=O)c5c(F)cccc5F)c4)nn4ccccc34)n2)c1 [GSK336735],%Inh,[1],0%
same,%Inh,[2],19%
same,%Inh,[3],0%
same,%Inh,[4],0%
same,%Inh,[5],0%
same,%Inh,[6],0%
same,%Inh,[7],0%
same,%Inh,[8],25%
same,%Inh,[9],0%
same,%Inh,[10],1%
same,%Inh,[11],4%
same,%Inh,[12],0%
same,%Inh,[13],53%
same,%Inh,[14],27%
same,%Inh,[15],10%
same,%Inh,[16],100%
same,%Inh,[17],21%
same,%Inh,[18],21%
same,%Inh,[19],99.7%
same,%Inh,[20],97.5%
Cl.Cl.Cl.Fc1ccc(-c2ncn(C3CCNCC3)c2-c2ccnc(Nc3ccccc3)n2)cc1 [SB-238039],%Inh,[1],0%
same,%Inh,[2]; 1 µM,18% and 19%
same,%Inh,[3],0%
same,%Inh,[4]; 1 µM,19% and 33%
same,%Inh,[5]; 1 µM,49% and 19%
same,%Inh,[6],0%
same,%Inh,[7]; 1 µM,34% and 37%
same,%Inh,[8]; 1 µM,0% and 29%
same,%Inh,[9]; 1 µM,5% and 15%
same,%Inh,[10],0%
same,%Inh,[11],0%
same,%Inh,[12]; 1 µM,0% and 39%
same,%Inh,[13]; 1 µM,99.5% and 97.5%
same,%Inh,[14]; 1 µM,0% and 1%
same,%Inh,[15],0%
same,%Inh,[16]; 1 µM,6% and 21%
same,%Inh,[17]; 1 µM,37% and 14%
same,%Inh,[18]; 1 µM,27% and 19%
same,%Inh,[19]; 1 µM,1% and 14%
same,%Inh,[20]; 1 µM,0% and 10%
